RGS4-Gao reg – human RGS4-Galphao interaction regulation | AID 1415 | binding response (% of control), % at 10 µM | hit rate 0.33% among 220,000 | Multiplexed bead flow cytometry, RGS4-Galphao binding; actives lie on both sides; in the data active means binding response below about 49% or above about 150%; inactive means in between;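 further: fluorescent Galphao activated with aluminum fluoride binding bead-coupled RGS4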
Target sequence (P09471 whole entry, looked up): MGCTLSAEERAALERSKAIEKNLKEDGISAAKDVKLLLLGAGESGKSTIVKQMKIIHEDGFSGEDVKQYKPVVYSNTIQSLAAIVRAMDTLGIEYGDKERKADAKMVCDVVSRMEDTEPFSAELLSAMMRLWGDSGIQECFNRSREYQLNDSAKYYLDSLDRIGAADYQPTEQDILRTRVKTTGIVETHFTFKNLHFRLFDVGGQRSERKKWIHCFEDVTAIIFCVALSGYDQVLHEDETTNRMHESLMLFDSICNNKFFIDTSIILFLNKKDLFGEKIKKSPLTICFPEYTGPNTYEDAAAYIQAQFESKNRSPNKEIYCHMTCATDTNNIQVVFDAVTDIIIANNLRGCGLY
RGS16-Gao HTS – modulates binding between human RGS16 and Galphao. O15492+P09471. bead-based flow cytometry RGS16-Galphao binding, fluorescence; actives lie on both sides. binding response (% of control), % at 10 µM. hit rate 0.38% among 220,000. AID 1441;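 further: Galphao activated by GDP with aluminum fluoride before binding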
Target sequence (O15492 whole entry, looked up): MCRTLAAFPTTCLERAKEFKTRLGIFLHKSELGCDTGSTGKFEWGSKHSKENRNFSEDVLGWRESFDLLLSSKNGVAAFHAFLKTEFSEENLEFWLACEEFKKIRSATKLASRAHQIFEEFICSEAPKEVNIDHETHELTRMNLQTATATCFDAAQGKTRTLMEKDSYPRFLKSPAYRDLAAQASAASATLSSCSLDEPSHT
Target sequence (P09471 whole entry, looked up): as the sequence (P09471 whole entry, looked up) above
RGS8-Gao – human RGS8-Galphao interaction regulation. multiplexed bead flow cytometry, RGS8-Galphao binding; actives lie on both sides. response (percent of control binding), % at 10 µM. hit rate 0.34% among 220,000; in the data active means response below about 60% or above about 140%; inactive means in between;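 further: Galphao activated as the GDP aluminium fluoride complex binding bead-coupled RGS8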
GSH bead fluor – compound fluoresces at 488/530 nm on GSH beads; GSH beads flow cytometry, compound fluorescence 488/530 nm; hits give high values; fluorescence (KMESF) at 10 µM; hit rate 0.25% among 190,000; AID 1776; in the data active means fluorescence above about 89;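 further: glutathione beads carrying GST-tagged Bcl family fusion proteins plus one bare bead set; values are compound well signal with DMSO vehicle wells as background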
RGS7-Gao reg – human RGS7-Galphao interaction regulation; Multiplexed bead flow cytometry, RGS7-Galphao binding; actives lie on both sides; binding response (% of control), % at 10 µM; hit rate 0.35% among 220,000; AID 1439; in the data active means binding response below about 49% or above about 150%; inconclusive means no clear call, values can overlap the other calls; inactive means in between;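 further: fluorescent Galphao held in activated GDP-AlF4 state binding bead-coupled RGS7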
Avidin fluor – avidin bead compound fluorescence profile; fluorescence (KMESF) at 10 µM; Avidin beads, compound fluorescence 488/530 nm, flow cytometry; hits give high values; hit rate 0.38% among 220,000; in the data active means fluorescence above about 47
RGS-Gao – RGS4-Galphao interaction regulator (human); multiplexed bead flow cytometry, RGS–Galpha-o binding; hit rate 99% among 1,600; shares compounds with RGS16-Gao HTS; AID 1504; RGS4–Galpha-o binding response, % at 10 µM;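 further: fluorescently labeled Galpha-o bound to GDP with aluminium fluoride binding biotinylated RGS beads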
Avidin counter – biotin-avidin bead binding disruption counter-screen; shares compounds with RGS16-Gao HTS; streptavidin beads, fluorescein-biotin binding, flow cytometry; inhibition, % at 10 µM; 1,700 tested, under 10 active; AID 1783;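 active means inhibition above 50%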;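 further: median green fluorescence of gated singlet beads compared with DMSO control wells; 0% = DMSO wells and 100% = complete loss of bead fluorescence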
RGS8-Gao confirm – RGS8-Galphao interaction regulation, single point confirmation. shares compounds with RGS16-Gao HTS. bead-based flow cytometry RGS8-Galphao binding, fluorescence; actives lie on both sides. binding response (% of control), % at 10 µM. hit rate 3% among 1,700; in the data active means binding response below about 72% or above about 130%; inactive means in between;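 further: Galphao activated as GDP AlF4 complex before binding bead RGS8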
RGS7-Gao confirm – confirmation of regulators of human RGS7-Galphao interaction | AID 1837 | shares compounds with RGS16-Gao HTS | hit rate 7.8% among 1,700 | bead-based flow cytometry RGS7-Galphao binding; actives lie on both sides | response (percent of control binding), % at 10 µM; in the data active means response below about 75% or above about 130%; inactive means in between;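 further: fluorescent Galphao activated with GDP and aluminum fluoride binding bead-coupled RGS7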
RGS16-Gao conf – confirmation of regulators of human RGS16-Galphao interaction. AID 1838. response (% of control binding), % at 10 µM. hit rate 4% among 1,700. shares compounds with RGS16-Gao HTS. bead-based flow cytometry, RGS16-Galphao binding; actives lie on both sides; in the data active means response below about 74% or above about 130%; inactive means in between;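 further: Galphao activated as the GDP aluminium fluoride complex binding bead-coupled RGS16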
RGS4-Gao single – confirmation of regulators of human RGS4-Galphao interaction; shares compounds with RGS16-Gao HTS; AID 1840; binding response (% of control), % at 10 µM; RGS4-Galphao binding, multiplexed bead flow cytometry; actives lie on both sides; hit rate 4% among 1,700; in the data active means binding response below about 74% or above about 130%; inactive means in between
RGS19-Gao conf – confirmation of regulators of human RGS19-Galphao interaction; AID 1841; bead-based flow cytometry RGS19-Galphao binding; actives lie on both sides; response (percent of control binding), % at 10 µM; shares compounds with RGS16-Gao HTS; hit rate 5% among 1,700; in the data active means response below about 50% or above about 160%; inactive means in between;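 further: 100% = no compound control and 0% = blank background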
An asterisk follows results filed as active; i = inactive; ? = inconclusive; / = no result shown; [ ] = remark or other dose. This is a sample that favours compounds with a hit; in the whole collection about 1.2% have one here. Unless noted, how the calls were made is not given here.

SMILES	RGS4-Gao reg	RGS16-Gao HTS	RGS8-Gao	GSH bead fluor	RGS7-Gao reg	Avidin fluor	RGS-Gao	Avidin counter	RGS8-Gao confirm	RGS7-Gao confirm	RGS16-Gao conf	RGS4-Gao single	RGS19-Gao conf
Cc1cc(NC(=O)C2CCC2)n(-c2ccccn2)n1	8.2*	3.5*	13.5*	48	6.5*	-3	/	0.6	98.8	105.6	100.2	100.2	99.1
CC(C)(C)c1ccc(N=C2SCC(=O)N2Cc2cccs2)cc1	100.4	103.0	102.7	/	?	4	/	/	/	/	/	/	/
CSc1nc(N)nc(N(C)C)n1	106.2	105.7	102.4	/	?	4	/	/	/	/	/	/	/
O=C(c1ccco1)N1CCN(C(=O)N2CCCC2)CC1	108.1	102.4	103.3	12	104.9	15	/	/	/	/	/	/	/
O=C(CC1(O)C(=O)N(Cc2ccccc2)c2ccccc21)c1ccncc1 (stereo not given)	99.6	104.6	99.6	23	97.4	17	/	/	/	/	/	/	/
CC(C)CCN1CCN(Cc2nc3c(s2)CCCC3)CC1CCO (stereo not given)	40.3*	30.0	37.5*	13	27.4*	2	/	-0.7	114.8	110.0	117.0	103.2	104.5
O=C(NCc1ccc2c(c1)OCO2)C1CCN(c2nccc(C(F)(F)F)n2)CC1	98.4	97.9	100.0	/	?	3	/	/	/	/	/	/	/
Cc1ccc(/C=C/C(=O)OCc2nc(N)nc(Nc3ccccc3C)n2)o1	101.2	100.8	103.5	16	100.3	26	/	/	/	/	/	/	/
Cc1cc(C)c(C#N)c(N)n1	/	/	/	11	/	/	/	0.0	101.3	99.1	99.0	102.0	94.0
Cc1cccc(CN2CCN(C(=O)CCl)CC2)c1	102.8	103.1	100.1	11	106.0	10	/	/	/	/	/	/	/
O=[N+]([O-])c1ccccc1S(=O)(=O)NCc1cccnc1	97.4	105.8	100.7	14	92.0	12	/	/	/	/	/	/	/
COc1ccccc1CNC(=O)CCSCc1cccc(Cl)c1	98.6	241.3	145.8*[activator]	15	98.0	15	98.6*	-0.7	103.9	96.5	104.3	98.8	109.8
COc1ccc(NC(=O)CC2SC(=Nc3ccccc3)NC2=O)c(OC)c1 (stereo not given)	100.4	92.9	100.1	23	98.8	3	/	/	/	/	/	/	/
COc1ccc(NC(=S)NC2CCCCCC2)c(OC)c1	103.4	21.9*	92.4	5	105.7	9	103.4*	1.4	100.6	121.8	101.2	106.7	91.9
COc1ccccc1NC(=O)Cn1cnc2c(nnn2-c2ccc(C)cc2)c1=O	104.3	98.3	98.5	10	154.1*[activator]	33	104.3*	-0.3	99.9	104.1	99.0	99.7	95.6
O=S(=O)(Nc1cccc(-c2nc3cccnc3s2)c1)c1ccc2c(c1)CCCC2	104.3	101.1	103.3	17	104.6	5	/	/	/	/	/	/	/
CCN1CCN(C(=O)CCNC(=O)Cn2ccc3ccccc3c2=O)CC1	108.7	103.7	99.2	9	96.5	13	/	/	/	/	/	/	/
COc1ccc(N=C(N(C)C)P(=O)(N(C)C)N(C)C)cc1	138.3	i	150.5*[activator]	39	125.8	3	138.3*	0.8	101.5	100.3	105.0	102.7	111.3
CC1Cc2ccccc2N1C(=S)NC(=O)c1ccco1 (stereo not given)	100.6	98.9	98.5	15	?	11	/	/	/	/	/	/	/
CC1CCCC(C)N1c1nnc(NC(=O)c2cc(-c3ccc(Br)cc3)on2)s1 (stereo not given)	104.1	102.9	102.0	20	108.2	9	/	/	/	/	/	/	/
COc1ccc(N(CC(=O)Nc2ccc(OC)c(Cl)c2)S(=O)(=O)c2c(C)noc2C)cc1	116.2	227.2*[activator]	140.8*[activator]	16	116.0	9	116.2*	-1.7	101.1	101.5	103.7	101.9	96.6
CCN1C(=O)S/C(=C/c2cn(C)c3ccccc23)C1=O	101.0	99.8	98.3	4	98.0	12	/	/	/	/	/	/	/
Nc1ncnc(Oc2ccccc2F)c1[N+](=O)[O-]	100.5	99.2	101.4	16	?	9	/	/	/	/	/	/	/
Cc1ccc(C)n1-c1cccc(N)c1	49.3*	54.1	81.7	9	72.8	12	/	-1.0	100.2	99.5	101.2	96.2	110.4
NC(=NC1CCCCC1)c1ccc(Cl)cc1	117.2	101.4	89.8	14	195.1*[activator]	42	117.2*	1.7	103.0	97.2	102.5	101.2	118.2
SMILES	RGS4-Gao reg	RGS16-Gao HTS	RGS8-Gao	GSH bead fluor	RGS7-Gao reg	Avidin fluor	RGS-Gao	Avidin counter	RGS8-Gao confirm	RGS7-Gao confirm	RGS16-Gao conf	RGS4-Gao single	RGS19-Gao conf
CC(=O)c1ccc(OCCn2cnc3ccccc32)cc1	112.4	192.2*[activator]	119.7	10	109.1	18	112.4*	-0.9	99.6	100.7	101.8	100.6	109.3
O=C(Cc1ccc(Br)cc1)N(Cc1ccccc1)c1ccccn1	112.3	107.1	103.4	27	151.0*[activator]	59*	112.3*	1.6	97.6	94.2	99.1	97.7	145.0
Cc1ccccc1CSc1nn2c(=O)c(C)nnc2s1	115.6	127.0	84.5	14	211.2*[activator]	40	115.6*	2.0	101.1	96.0	103.2	93.8	92.0
CCCc1cc(N2CCCC(C(=O)NCc3ccc4c(c3)OCO4)C2)n2ncnc2n1 (stereo not given)	/	/	107.5	48	/	/	/	0.2	98.2	99.7	99.3	98.4	99.7
CC1CN(C(NC(=O)c2ccccc2)C(Cl)(Cl)Cl)CC(C)O1 (stereo not given)	150.1*[activator]	103.5	120.1	11	142.0	4	/	-1.1	104.6	107.2	106.0	105.4	96.2
NC(=O)[C@@H]1CCCCNc2c(I)cc([N+](=O)[O-])cc2C(=O)N[C@@H](CCC(=O)O)C(=O)N[C@@H](CO)C(=O)N1	101.2	104.6	102.5	18	100.4	12	/	/	/	/	/	/	/
O=c1c2ccccc2sn1-c1nccs1	98.3	78.2	75.4	9	101.0	16	/	/	/	/	/	/	/
CCCC(=O)NNC(=O)c1c(O)c2ccccc2[nH]c1=O	100.5	103.5	98.7	23	104.5	10	/	/	/	/	/	/	/
Cc1c(-c2n[nH]c(=S)n2-c2ccc(C(F)(F)F)cc2)nnn1-c1ccccc1	101.2	103.0	97.0	9	101.4	3	/	/	/	/	/	/	/

High-throughput results as filed in PubChem.
